Assay [1] concerns the target Mitogen-activated protein kinase 3 (Homo sapiens) (UniProt P27361). The following applies: at 1 µM.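 Further: values are mean percent inhibition of MAPK3.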
For assay [2], the target named is SRSF protein kinase 3 (Homo sapiens) (UniProt Q9UPE1). Particulars: at 0.1 µM.
Assay [3] has the same target. Particulars: at 1 µM.
Assay [4] deals with Mitogen-activated protein kinase 14 (Homo sapiens) (UniProt Q16539). Particulars: at 0.1 µM.
For assay [5] the target is unchanged. The following applies: at 1 µM.
The target of assay [6] is Mitogen-activated protein kinase 11 (Homo sapiens) (UniProt Q15759). The following applies: at 0.1 µM.
Assay [7] has the same target. Particulars: at 1 µM.
The target in assay [8] is T1, Mitogen-activated protein kinase 13 (Homo sapiens) (UniProt O15264).
T1 sequence (whole entry): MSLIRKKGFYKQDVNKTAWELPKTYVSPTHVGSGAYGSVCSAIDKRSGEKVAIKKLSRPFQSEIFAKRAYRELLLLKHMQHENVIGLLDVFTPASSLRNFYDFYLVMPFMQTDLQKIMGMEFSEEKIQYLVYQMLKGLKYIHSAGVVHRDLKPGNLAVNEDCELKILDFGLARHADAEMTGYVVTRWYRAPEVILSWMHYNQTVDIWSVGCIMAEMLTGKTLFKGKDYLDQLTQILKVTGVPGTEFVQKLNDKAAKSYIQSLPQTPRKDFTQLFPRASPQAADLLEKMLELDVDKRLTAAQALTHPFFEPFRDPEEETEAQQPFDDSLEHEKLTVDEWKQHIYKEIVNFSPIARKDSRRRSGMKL
Particulars: at 0.1 µM.

The target in assay [9] is T1, Mitogen-activated protein kinase 13 (Homo sapiens). The following applies: at 1 µM.
Assay [10] has as its target T2, Mitogen-activated protein kinase 12 (Homo sapiens) (UniProt P53778).
T2 sequence (whole entry): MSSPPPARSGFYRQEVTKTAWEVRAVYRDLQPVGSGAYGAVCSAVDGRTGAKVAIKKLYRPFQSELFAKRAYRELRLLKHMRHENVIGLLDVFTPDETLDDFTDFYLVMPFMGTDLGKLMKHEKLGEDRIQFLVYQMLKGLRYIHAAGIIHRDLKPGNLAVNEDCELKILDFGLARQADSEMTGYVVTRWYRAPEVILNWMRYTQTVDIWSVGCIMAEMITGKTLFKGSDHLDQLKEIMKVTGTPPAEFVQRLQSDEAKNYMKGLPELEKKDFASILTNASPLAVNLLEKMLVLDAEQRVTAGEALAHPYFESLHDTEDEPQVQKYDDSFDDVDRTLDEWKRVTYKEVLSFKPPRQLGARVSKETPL
The following applies: at 0.1 µM.

Assay [11] concerns the target T2, Mitogen-activated protein kinase 12 (Homo sapiens). Particulars: at 1 µM.
In assay [12] the target is SRSF protein kinase 1 (Homo sapiens) (UniProt Q96SB4). Particulars: at 0.1 µM.
Assay [13] shares this target. Particulars: at 1 µM.
Assay [14] deals with Phosphatidylinositol 4,5-bisphosphate 3-kinase catalytic subunit alpha isoform (Homo sapiens) (UniProt P42336). Particulars: at 0.1 µM.
For assay [15] the target is unchanged. The following applies: at 1 µM.
Assay [16] concerns the target T3, Phosphatidylinositol 4,5-bisphosphate 3-kinase catalytic subunit delta isoform (Homo sapiens) (UniProt O00329).
T3 sequence (whole entry): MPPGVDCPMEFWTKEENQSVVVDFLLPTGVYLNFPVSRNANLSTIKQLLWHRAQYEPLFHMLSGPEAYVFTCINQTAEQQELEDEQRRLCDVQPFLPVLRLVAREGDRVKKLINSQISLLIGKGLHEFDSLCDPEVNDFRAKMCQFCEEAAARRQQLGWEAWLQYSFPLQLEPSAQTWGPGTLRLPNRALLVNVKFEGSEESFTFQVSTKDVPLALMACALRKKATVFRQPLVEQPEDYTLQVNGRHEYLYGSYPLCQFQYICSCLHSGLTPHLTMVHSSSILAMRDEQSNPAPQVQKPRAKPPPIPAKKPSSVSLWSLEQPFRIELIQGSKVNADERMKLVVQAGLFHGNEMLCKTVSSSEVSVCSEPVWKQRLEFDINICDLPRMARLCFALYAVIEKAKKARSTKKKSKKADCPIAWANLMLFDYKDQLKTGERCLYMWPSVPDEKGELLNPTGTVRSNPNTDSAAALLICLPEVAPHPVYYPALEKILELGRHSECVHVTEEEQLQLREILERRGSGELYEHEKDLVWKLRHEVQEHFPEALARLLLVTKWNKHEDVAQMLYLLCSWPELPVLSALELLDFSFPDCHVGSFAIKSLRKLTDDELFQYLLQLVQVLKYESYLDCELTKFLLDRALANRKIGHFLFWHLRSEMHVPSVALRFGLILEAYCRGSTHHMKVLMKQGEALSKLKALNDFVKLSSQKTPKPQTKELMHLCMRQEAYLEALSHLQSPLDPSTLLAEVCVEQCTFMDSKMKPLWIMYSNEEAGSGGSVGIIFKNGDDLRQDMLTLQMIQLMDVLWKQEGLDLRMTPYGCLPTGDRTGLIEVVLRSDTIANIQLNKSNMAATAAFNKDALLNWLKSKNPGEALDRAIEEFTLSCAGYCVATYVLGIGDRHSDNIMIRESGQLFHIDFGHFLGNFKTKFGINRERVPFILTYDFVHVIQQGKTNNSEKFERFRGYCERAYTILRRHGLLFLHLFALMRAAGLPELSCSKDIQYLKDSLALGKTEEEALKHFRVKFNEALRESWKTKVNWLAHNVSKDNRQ
The following applies: at 0.1 µM.

Assay [17] deals with T3, Phosphatidylinositol 4,5-bisphosphate 3-kinase catalytic subunit delta isoform (Homo sapiens). The following applies: at 1 µM.
The target in assay [18] is Phosphatidylinositol 4-kinase beta (Homo sapiens) (UniProt Q9UBF8). Particulars: at 0.1 µM.
Assay [19] has the same target. Particulars: at 1 µM.
Assay [20] concerns the target Sphingosine kinase 1 (Homo sapiens) (UniProt Q9NYA1). The following applies: at 0.1 µM.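 Further: mean percent inhibition of SPHK1 activity, measured within the GSK PKIS screening panel.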

Molecules are shown by their SMILES.

Chain of Mitogen-activated protein kinase 14 (Homo sapiens) (Q16539 whole entry): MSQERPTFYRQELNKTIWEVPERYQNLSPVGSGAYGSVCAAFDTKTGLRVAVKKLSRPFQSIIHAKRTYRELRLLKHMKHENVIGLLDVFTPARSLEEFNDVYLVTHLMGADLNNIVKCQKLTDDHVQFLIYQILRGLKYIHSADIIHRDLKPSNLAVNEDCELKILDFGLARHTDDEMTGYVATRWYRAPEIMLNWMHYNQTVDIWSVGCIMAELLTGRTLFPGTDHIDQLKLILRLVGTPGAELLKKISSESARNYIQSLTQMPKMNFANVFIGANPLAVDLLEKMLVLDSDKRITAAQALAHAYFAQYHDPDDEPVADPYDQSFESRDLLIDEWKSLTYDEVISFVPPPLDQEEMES
Chain of SRSF protein kinase 3 (Homo sapiens) (Q9UPE1 whole entry): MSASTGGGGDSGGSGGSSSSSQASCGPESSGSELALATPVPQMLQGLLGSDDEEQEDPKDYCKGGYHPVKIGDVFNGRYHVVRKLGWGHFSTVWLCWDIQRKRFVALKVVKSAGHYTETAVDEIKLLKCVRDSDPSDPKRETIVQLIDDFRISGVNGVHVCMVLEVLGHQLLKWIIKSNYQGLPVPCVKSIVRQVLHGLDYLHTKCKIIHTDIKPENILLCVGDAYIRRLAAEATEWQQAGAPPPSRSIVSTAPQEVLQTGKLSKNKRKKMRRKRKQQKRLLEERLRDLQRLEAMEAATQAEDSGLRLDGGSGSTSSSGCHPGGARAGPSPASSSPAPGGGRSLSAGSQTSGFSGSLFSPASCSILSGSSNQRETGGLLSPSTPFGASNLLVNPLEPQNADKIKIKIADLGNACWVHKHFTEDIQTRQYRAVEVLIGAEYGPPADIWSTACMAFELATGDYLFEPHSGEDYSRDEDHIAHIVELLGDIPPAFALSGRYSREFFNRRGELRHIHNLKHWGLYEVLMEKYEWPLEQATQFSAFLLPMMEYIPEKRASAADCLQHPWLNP
Chain of Sphingosine kinase 1 (Homo sapiens) (Q9NYA1 whole entry): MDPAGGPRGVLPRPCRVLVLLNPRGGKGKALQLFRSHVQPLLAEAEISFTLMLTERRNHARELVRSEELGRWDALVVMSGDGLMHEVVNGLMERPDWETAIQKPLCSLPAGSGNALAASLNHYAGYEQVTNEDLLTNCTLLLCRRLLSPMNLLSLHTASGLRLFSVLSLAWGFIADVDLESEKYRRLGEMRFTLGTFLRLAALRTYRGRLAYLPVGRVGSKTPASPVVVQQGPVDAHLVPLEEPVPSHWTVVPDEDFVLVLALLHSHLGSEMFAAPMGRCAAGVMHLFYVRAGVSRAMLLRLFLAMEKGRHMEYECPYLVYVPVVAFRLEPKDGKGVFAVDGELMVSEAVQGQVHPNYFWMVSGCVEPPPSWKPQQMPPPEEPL
Chain of Phosphatidylinositol 4-kinase beta (Homo sapiens) (Q9UBF8 2-816 limits assumed): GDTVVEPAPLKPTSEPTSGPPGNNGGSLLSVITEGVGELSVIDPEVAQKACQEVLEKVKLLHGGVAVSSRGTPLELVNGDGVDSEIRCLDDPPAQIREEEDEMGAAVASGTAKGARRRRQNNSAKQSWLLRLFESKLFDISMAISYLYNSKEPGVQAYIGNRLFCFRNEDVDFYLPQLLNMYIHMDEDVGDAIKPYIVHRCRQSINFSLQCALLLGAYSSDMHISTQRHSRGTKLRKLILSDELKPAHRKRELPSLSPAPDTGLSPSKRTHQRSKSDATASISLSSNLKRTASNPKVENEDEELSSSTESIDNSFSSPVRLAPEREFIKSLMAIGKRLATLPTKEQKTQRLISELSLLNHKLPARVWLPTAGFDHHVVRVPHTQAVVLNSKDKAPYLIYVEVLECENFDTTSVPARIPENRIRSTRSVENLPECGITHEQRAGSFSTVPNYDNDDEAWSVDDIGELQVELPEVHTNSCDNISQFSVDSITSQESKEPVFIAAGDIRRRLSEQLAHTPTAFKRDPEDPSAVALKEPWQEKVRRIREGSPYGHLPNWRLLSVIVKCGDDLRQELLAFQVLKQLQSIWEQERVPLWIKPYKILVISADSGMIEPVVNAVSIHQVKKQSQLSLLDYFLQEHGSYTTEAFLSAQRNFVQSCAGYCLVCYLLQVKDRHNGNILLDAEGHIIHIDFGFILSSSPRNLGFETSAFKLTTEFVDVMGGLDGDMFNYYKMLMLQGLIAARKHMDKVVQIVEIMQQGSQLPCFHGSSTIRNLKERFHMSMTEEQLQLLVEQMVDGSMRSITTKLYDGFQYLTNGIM
Chain of Mitogen-activated protein kinase 3 (Homo sapiens) (P27361 whole entry): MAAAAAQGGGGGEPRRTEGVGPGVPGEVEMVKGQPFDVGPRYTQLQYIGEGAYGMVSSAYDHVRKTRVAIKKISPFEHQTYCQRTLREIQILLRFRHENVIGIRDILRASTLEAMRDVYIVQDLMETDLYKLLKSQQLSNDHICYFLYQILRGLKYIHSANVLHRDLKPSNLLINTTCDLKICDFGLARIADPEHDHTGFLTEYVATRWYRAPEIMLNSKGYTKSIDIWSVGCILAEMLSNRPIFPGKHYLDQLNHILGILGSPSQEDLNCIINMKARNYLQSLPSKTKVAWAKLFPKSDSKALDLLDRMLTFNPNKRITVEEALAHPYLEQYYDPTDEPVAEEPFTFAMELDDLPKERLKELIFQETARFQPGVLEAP
Chain of Mitogen-activated protein kinase 11 (Homo sapiens) (Q15759 whole entry): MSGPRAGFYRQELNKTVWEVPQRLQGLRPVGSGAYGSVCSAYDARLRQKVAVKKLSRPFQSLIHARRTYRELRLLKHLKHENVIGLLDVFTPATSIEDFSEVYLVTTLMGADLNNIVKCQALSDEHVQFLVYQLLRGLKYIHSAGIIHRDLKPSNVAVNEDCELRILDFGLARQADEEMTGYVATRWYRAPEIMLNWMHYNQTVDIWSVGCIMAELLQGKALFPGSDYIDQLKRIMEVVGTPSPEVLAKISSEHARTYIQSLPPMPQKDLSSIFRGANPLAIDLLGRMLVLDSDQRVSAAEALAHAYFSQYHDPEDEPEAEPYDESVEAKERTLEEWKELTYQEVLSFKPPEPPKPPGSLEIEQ
Chain of Phosphatidylinositol 4,5-bisphosphate 3-kinase catalytic subunit alpha isoform (Homo sapiens) (P42336 whole entry, canonical isoform): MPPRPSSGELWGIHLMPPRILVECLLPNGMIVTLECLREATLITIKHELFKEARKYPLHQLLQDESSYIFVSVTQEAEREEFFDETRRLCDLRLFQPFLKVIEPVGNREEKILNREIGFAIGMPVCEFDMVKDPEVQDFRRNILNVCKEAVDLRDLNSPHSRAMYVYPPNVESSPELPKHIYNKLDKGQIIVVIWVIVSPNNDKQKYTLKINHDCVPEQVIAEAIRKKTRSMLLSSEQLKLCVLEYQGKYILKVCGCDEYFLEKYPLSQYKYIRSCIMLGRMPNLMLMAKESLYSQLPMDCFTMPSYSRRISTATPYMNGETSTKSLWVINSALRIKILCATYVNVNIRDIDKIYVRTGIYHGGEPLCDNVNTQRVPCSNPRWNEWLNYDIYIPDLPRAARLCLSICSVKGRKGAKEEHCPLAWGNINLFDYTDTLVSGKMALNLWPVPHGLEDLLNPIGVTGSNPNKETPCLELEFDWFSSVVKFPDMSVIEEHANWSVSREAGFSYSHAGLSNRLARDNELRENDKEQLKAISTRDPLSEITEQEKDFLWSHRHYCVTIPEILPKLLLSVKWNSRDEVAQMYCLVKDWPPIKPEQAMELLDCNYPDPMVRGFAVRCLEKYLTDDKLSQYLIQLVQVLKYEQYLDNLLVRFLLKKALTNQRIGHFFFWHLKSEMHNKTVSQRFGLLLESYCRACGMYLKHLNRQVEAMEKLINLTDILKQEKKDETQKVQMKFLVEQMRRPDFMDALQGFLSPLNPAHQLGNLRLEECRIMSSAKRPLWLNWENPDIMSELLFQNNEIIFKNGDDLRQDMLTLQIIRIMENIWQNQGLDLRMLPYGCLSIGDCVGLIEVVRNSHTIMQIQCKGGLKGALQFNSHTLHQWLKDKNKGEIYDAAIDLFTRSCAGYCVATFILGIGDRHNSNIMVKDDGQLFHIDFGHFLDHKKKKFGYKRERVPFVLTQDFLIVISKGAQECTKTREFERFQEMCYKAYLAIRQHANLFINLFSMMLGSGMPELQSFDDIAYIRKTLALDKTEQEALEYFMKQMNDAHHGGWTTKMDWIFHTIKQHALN
Chain of SRSF protein kinase 1 (Homo sapiens) (Q96SB4 whole entry): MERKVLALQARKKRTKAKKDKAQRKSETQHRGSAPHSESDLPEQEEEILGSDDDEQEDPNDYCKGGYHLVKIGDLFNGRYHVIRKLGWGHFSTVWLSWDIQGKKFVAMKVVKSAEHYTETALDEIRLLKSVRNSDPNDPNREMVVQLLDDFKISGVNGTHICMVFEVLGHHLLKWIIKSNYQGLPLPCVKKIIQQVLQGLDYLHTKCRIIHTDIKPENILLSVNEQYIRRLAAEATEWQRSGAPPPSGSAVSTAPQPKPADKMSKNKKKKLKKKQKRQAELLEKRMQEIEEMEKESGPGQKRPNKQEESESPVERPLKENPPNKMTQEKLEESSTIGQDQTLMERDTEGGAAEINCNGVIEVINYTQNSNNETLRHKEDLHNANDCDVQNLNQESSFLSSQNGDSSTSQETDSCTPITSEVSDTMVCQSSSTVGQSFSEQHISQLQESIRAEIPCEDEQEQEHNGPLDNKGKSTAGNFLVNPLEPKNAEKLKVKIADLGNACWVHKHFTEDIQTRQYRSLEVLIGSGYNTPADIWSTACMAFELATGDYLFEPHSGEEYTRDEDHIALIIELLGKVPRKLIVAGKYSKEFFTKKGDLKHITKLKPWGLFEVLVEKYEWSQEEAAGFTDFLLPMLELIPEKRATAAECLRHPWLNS

For `CCc1nn2ncccc2c1-c1ccnc(NC2CC2)n1`, the inhibition was 4.9% in [1]; -0.73% in assay [2]; -0.47% in [3]; 4.19% in assay [4]; 7.08% in assay [5]; 5.64% in assay [6]. Besides, the inhibition is 7.82% in assay [7]; 3.24% in assay [8]; 3.22% in assay [9]; 2.35% in [10]; 3.05% in [11]; -1.37% in assay [12]. In addition, the inhibition in [13] was -0.37%; in assay [14] it was 1.28%; in assay [15] it was 1.26%; in assay [16], 0.07%; in assay [17] it was 0.87%; in assay [18], 5.11%. In addition, the inhibition is 8.09% in assay [19] and -2.72% in assay [20].

As for `COc1cccc(-n2ncc3c(N/N=C/c4ccc(F)cc4)ncnc32)c1`, the inhibition in assay [1] was 3.8%; in [2], -0.53%; in [3] it was 1.02%; in assay [4] it was 2.2%; in assay [5], 7.4%; in assay [6], 4.13%. Further, the inhibition in [7] is 6.02%; in assay [8], 6.87%; in assay [9], 6.81%; in assay [10] it was -0.23%; in assay [11], 1.41%; in assay [12], -0.75%. Further, the inhibition was 2.6% in assay [13]; 3.46% in assay [14]; 19.1% in assay [15]; 0.55% in assay [16]; 17.3% in assay [17]; -4.22% in assay [18]. The values for the inhibition in [19] and in assay [20] were -5.29% and 2.72%, respectively.

Consider `O=S(=O)(CCNCc1ccc(-c2ccc3ncnc(Nc4ccc(OCc5cccc(F)c5)c(Cl)c4)c3c2)o1)c1ccccc1`, for which the inhibition in assay [1] is 6%; in assay [2], -1.7%; in assay [3], 3.71%; in assay [4] it was 16.1%; in [5], 14%; in assay [6], 6.03%. The inhibition was 6.99% in assay [7]; 6.05% in [8]; 5.53% in [9]; 3.55% in [10]; 5.41% in assay [11]; -1.17% in [12]. Moreover, the inhibition in [13] was -1.46%; in assay [14], 5.28%; in assay [15] it was 5.59%; in assay [16] it was 0.47%; in [17], 6.33%; in assay [18] it was -6.34%. The values for the inhibition in assay [19] and in [20] were -9.91% and 1.07%, respectively.

On to `CN1CCC(n2cnc(-c3ccc(F)cc3)c2-c2ccnc(N)n2)CC1`, for which the inhibition is 3.12% in assay [1]; -0.19% in assay [2]; -0.82% in assay [3]; 49.7% in assay [4]; 83% in [5]; 5.11% in [6]. In addition, the inhibition in assay [7] was 30.6%; in assay [8], 0.27%; in assay [9] it was 4.13%; in assay [10] it was 0.59%; in [11] it was 2.49%; in assay [12], -1.72%. For the same compound, the inhibition in assay [13] was -1.48%; in assay [14], 1.81%; in [15], 5.12%; in assay [16] it was 4.38%; in [17], 27.1%; in [18], 1.13%. Besides, the inhibition was 3.14% in assay [19] and -2.21% in assay [20].

In the case of `CS(=O)(=O)CCNCc1ccc(-c2ccc3ncnc(Nc4ccc(OCc5ccccc5)c(C(F)(F)F)c4)c3c2)o1`, the inhibition in [1] was 3.07%; in assay [2], -3%; in [3] it was -1.24%; in assay [4] it was 5.55%; in [5] it was 2.96%; in assay [6] it was 4.3%. The inhibition in assay [7] is 5.41%; in [8], 3.67%; in assay [9], 2.13%; in assay [10], 2.6%; in [11] it was 2.8%; in assay [12] it was -2.41%. Further, the inhibition is -1.93% in assay [13]; 4.02% in assay [14]; 4.89% in [15]; 0.55% in assay [16]; 2.2% in [17]; -0.29% in assay [18]. Besides, the inhibition in assay [19] is 1.06%; in assay [20], 0.51%.

Regarding `CCCN1CCC(c2ccc(Nc3nc(Nc4cc(F)ccc4C(N)=O)c4cc[nH]c4n3)c(OC)c2)CC1`, the inhibition turned out to be 13.1% in assay [1]; 0.67% in [2]; 25.4% in assay [3]; 1.69% in [4]; 11.7% in assay [5]; 6.28% in assay [6]. In addition, the inhibition was 14.3% in assay [7]; 0.03% in assay [8]; 5.13% in [9]; 1.44% in [10]; 2.82% in assay [11]; -0.15% in assay [12]. The inhibition in assay [13] was 12.7%; in [14] it was 3.82%; in [15], 3.17%; in assay [16] it was 2.18%; in assay [17] it was 13.3%; in assay [18], -9.61%. The inhibition in assay [19] was -8.79%; in assay [20], -0.97%.

As a reminder, the inhibition is the relative decrease from the control value, in per cent.

(Values after ChEMBL document CHEMBL1961873, “Compounds: GSK PKIS; Assays: Nanosyn kinase panel” (2012).)
